# Test results: the supplement of paper PMC8877412
# Counter-ions that a name gives are not always drawn. ± gives the uncertainty stated by the source.
# Tested on: NCC-PMP1-C1
# Assay: cell viability relative to DMSO control; higher = less growth inhibition
# Conditions: 10 µM; 72 h
# Procedure: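 NCC-PMP1-C1 pseudomyxoma peritonei cells were seeded in 384-well plates coated with Matrigel and MEF (1e4 cells). Viability was read after 72 h by CCK-8 and expressed as % of the DMSO control, mean ± SD of duplicates.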
row,Compound,cell viability
1,CCCCCCNC(=O)n1cc(F)c(=O)[nH]c1=O [Carmofur],96.6 ± 12%
2,CC[C@@]1(O)C(=O)OCc2c1cc1n(c2=O)Cc2cc3c(CN(C)C)c(O)ccc3nc2-1 [Topotecan HCl],55.8 ± 2.9%
3,S=c1[nH]cnc2nc[nH]c12 [Mercaptopurine (6-MP)],-6.45%
4,C=CC(=O)N1CCC[C@@H](n2nc(-c3ccc(Oc4ccccc4)cc3)c3c(N)ncnc32)C1,59 ± 5.5%
5,C[C@]1(O)C[C@@H](c2nc(-c3ccc4ccc(-c5ccccc5)nc4c3)c3c(N)nccn32)C1 [Linsitinib (OSI-906)],58.9 ± 2.1%
6,Nc1nc(F)nc2c1ncn2[C@@H]1O[C@H](COP(=O)(O)O)[C@@H](O)[C@@H]1O [Fludarabine Phosphate],-11.4 ± 1.5%
7,COc1cc2c(Oc3ccc(NC(=O)C4(C(=O)Nc5ccc(F)cc5)CC4)cc3F)ccnc2cc1OCCCN1CCOCC1,2.42 ± 1%
8,"CC[C@H](Nc1ncnc2[nH]cnc12)c1nc2cccc(F)c2c(=O)n1-c1ccccc1 [CAL-101 (Idelalisib, GS-1101)]",73.5 ± 9.8%
9,CCOc1cc(C(C)(C)C)ccc1C1=N[C@@](C)(c2ccc(Cl)cc2)[C@@](C)(c2ccc(Cl)cc2)N1C(=O)N1CCN(CCCS(C)(=O)=O)CC1,52.5 ± 3.1%
10,C=CC(=O)Nc1cc2c(Nc3ccc(F)c(Cl)c3)ncnc2cc1OCCCN1CCOCC1 [Canertinib(CI-1033)],92.8 ± 7.2%
11,COc1c2ccoc2cc2oc(=O)ccc12 [Bergapten],87.3 ± 5%
12,COc1cc2nccc(Oc3ccc(NC(=O)NC4CC4)c(Cl)c3)c2cc1C(N)=O [Lenvatinib (E7080)],69.6 ± 2%
13,CN(Cc1cnc2nc(N)nc(N)c2n1)c1ccc(C(=O)N[C@@H](CCC(=O)O)C(=O)O)cc1 [Methotrexate],110 ± 1.7%
14,FC(F)(F)c1ccc(/C=C/c2nc(COc3ccc(CCCCn4ccnn4)cc3)co2)cc1 [Mubritinib (TAK 165)],171 ± 3.5%
15,Nc1ccn([C@@H]2O[C@H](CO)[C@@H](O)[C@@H]2O)c(=O)n1 [Cytosine β-D-arabinofuranoside hydrochloride],74.2 ± 10%
16,N#CC[C@H](C1CCCC1)n1cc(-c2ncnc3[nH]ccc23)cn1,83.6 ± 8.2%
17,Cc1c2oc3c(C)ccc(C(=O)N[C@@H]4C(=O)N[C@H](C(C)C)C(=O)N5CCC[C@H]5C(=O)N(C)CC(=O)N(C)[C@@H](C(C)C)C(=O)O[C@@H]4C)c3nc-2c(C(=O)N[C@@H]2C(=O)N[C@H](C(C)C)C(=O)N3CCC[C@H]3C(=O)N(C)CC(=O)N(C)[C@@H](C(C)C)C(=O)O[C@@H]2C)c(N)c1=O [Actinomycin D],8.77 ± 0.95%
18,COc1cc2nccc(Oc3ccc(NC(=O)Nc4cc(C)on4)c(Cl)c3)c2cc1OC [Tivozanib (AV-951)],60.7 ± 11%
19,O=[n+]1c(CBr)c(CBr)n([O-])c2ccccc21 [Conoidin A],112 ± 22%
20,Nc1ncn([C@H]2C[C@H](O)[C@@H](CO)O2)c(=O)n1 [Decitabine],95.2 ± 0.53%

row,Compound,cell viability
1,Cc1cc(Nc2ncc(Cl)c(Nc3ccccc3S(=O)(=O)C(C)C)n2)c(OC(C)C)cc1C1CCNCC1 [Ceritinib (LDK378)],-3.34 ± 0.36%
2,CC(=O)Oc1ccccc1C(=O)O [Aspirin],110 ± 4.8%
3,Nc1ccn([C@@H]2O[C@H](CO)[C@@H](O)C2(F)F)c(=O)n1 [Gemcitabine HCl],67.5 ± 15%
4,CN(N=O)C(=O)NC1C(O)OC(CO)C(O)C1O (stereo not given) [Streptozotocin (STZ)],111 ± 3.5%
5,O=c1[nH]c(=O)n(C2CCCO2)cc1F (stereo not given),108 ± 3.1%
6,CNNCc1ccc(C(=O)NC(C)C)cc1 [Procarbazine HCl],100 ± 22%
7,O=S(=O)(O)CCS [Mesna],-9.24%
8,S=C(NCc1ccc2c(c1)OCO2)N1CCN(c2ncnc3c2oc2ccccc23)CC1 [Amuvatinib (MP-470)],176.1 ± 0.89%
9,C[C@]12CC[C@@H]3c4ccc(O)cc4C[C@@H](CCCCCCCCC[S+]([O-])CCCC(F)(F)C(F)(F)F)[C@H]3[C@@H]1CC[C@@H]2O (stereo not given in full) [Fulvestrant],-7.846 ± 0.067%
10,Oc1ncnc2[nH]ncc12 [Allopurinol],123 ± 13%
11,CNC(=O)c1cc(Oc2ccc(NC(=O)Nc3ccc(Cl)c(C(F)(F)F)c3)c(F)c2)ccn1 [Regorafenib (BAY 73-4506)],147 ± 11%
12,O=C(Nc1nc2cccc(-c3ccc(CN4CCS(=O)(=O)CC4)cc3)n2n1)C1CC1 [Filgotinib (GLPG0634)],93.7 ± 8.6%
13,C[C@@H]1CCN(C(=O)CC#N)C[C@@H]1N(C)c1ncnc2[nH]ccc12,77.2 ± 22%
14,CC(C)(C#N)c1cc(Cn2cncn2)cc(C(C)(C)C#N)c1 [Anastrozole],110 ± 6.5%
15,C#Cc1cccc(Nc2ncnc3cc(OCCOC)c(OCCOC)cc23)c1 [Erlotinib HCl (OSI-744)],74.6 ± 2.7%
16,COc1ccc(C2=N[C@@H](c3ccc(Cl)cc3)[C@@H](c3ccc(Cl)cc3)N2C(=O)N2CCNC(=O)C2)c(OC(C)C)c1 [Nutlin-3],74.1 ± 4.9%
17,Cc1nc(Nc2ncc(C(=O)Nc3c(C)cccc3Cl)s2)cc(N2CCN(CCO)CC2)n1 [Dasatinib],26.3 ± 4.4%
18,O=C1c2c(O)ccc(O)c2C(=O)c2c(NCCNCCO)ccc(NCCNCCO)c21 [Mitoxantrone 2HCl],2.67 ± 1.1%
19,Cc1ccc(S(=O)(=O)Nc2nc3ccccc3nc2Nc2ccc3nsnc3c2)cc1 [XL147 analog],96.2 ± 9%
20,Nc1ccn([C@@H]2O[C@H](CO)[C@@H](O)C2(F)F)c(=O)n1 [Gemcitabine],68.1 ± 11%
